Bioassay records: PubChem, Broad Institute
PD-1 reverse act: activators reversing PD-1 mediated T-cell inhibition | AID 2316 | 29,000 tested, under 10 active | activation, % (concentration not given with the values) | primary human CD4 T cells, PD-L1 beads, CellTiter-Glo 96 h; call rule not given here
NOMO-1 viab: STK33 inhibitor candidate reducing NOMO-1 cell viability; NOMO-1 AML viability, CellTiter-Glo luminescence, 72 h; inhibition, % (test concentration not listed); hit rate 7.5% among 37,000; AID 2330; in the data active means inhibition above about 80%; inconclusive means no clear call, values can overlap the other calls
STK33 inh: blocks human STK33 kinase activity; Q9BYT3; ADP-Glo luminescence, MBP substrate; inhibition, % at 12.5 µM; hit rate 0.44% among 27,000; in the data active means inhibition above about 20%; inconclusive means no clear call, values can overlap the other calls
Target sequence (Q9BYT3 whole entry, looked up): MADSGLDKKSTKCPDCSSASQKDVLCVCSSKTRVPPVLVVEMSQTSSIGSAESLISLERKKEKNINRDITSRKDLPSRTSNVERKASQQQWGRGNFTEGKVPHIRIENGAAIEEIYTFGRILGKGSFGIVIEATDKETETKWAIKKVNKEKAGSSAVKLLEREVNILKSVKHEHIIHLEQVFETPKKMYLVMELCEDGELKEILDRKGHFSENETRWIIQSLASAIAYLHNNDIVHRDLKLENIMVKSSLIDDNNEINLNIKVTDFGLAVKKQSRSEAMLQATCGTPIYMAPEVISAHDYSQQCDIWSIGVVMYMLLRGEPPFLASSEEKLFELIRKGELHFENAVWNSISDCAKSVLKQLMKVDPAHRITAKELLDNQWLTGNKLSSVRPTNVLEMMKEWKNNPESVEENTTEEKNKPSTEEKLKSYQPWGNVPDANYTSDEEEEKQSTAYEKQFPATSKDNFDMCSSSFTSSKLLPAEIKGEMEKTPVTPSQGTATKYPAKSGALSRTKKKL
Of the large screens only hits and unclear results are named; the others gave an inactive call; ! = a repeat was not active. Only a selection was taken, and hits are over-represented in it overall.

COc1cc(C(=O)Nc2ccc(OCC(=O)O)cc2)ccc1OC(C)=O	none
COC(=O)c1cccc(NC(=O)CN(c2ccc(Br)c(C)c2)S(C)(=O)=O)c1C	none
O=C(O)CSc1c[nH]c2ccccc12	none (no result: PD-1 reverse act)
CC(C)NC(=O)Nc1ccc2c(c1)CC(=O)N([C@@H](C)CO)C[C@@H](C)[C@@H](CN(C)S(=O)(=O)c1ccc(Cl)cc1)O2	none
C=C[C@@](C)(O)CCC1C(=C)CCC2[C@@](C)(CO)CCC[C@]12C (some centres undefined)	none
COC(=O)[C@@]1(Cc2ccccc2N=[N+]=[N-])N=C(c2ccc(OCCCO)cc2)O[C@H]1c1ccccc1N=[N+]=[N-]	none (no result: PD-1 reverse act, NOMO-1 viab)
C[C@@H]1O[C@@H](O[C@H]2[C@H](O)[C@@H](O[C@@H]3O[C@H](CO)[C@@H](O)[C@H](O[C@@H]4O[C@H](CO)[C@@H](O)[C@H](O)[C@H]4O)[C@H]3O)[C@H](O[C@H]3CC[C@@]4(C)C(=CC[C@@H]5C4CC[C@@]4(C)C5C[C@@H]5O[C@]6(CC[C@@](C)(CO[C@@H]7O[C@H](CO)[C@@H](O)[C@H](O)[C@H]7O)O6)[C@@H](C)[C@@H]54)C3)O[C@@H]2CO)[C@H](O)[C@H](O)[C@H]1O (some centres undefined)	NOMO-1 viab 120.3
C[C@H]1CN([C@@H](C)CO)C(=O)c2cccc(NS(=O)(=O)c3ccc(Cl)cc3)c2O[C@@H]1CN(C)Cc1ccc(C(=O)Nc2ccccc2N)cc1	NOMO-1 viab 126 (no result: STK33 inh)
C=C1C(=O)O[C@@H]2C[C@@]3(C)CC(=O)C=C(C)C3C[C@H]12 (some centres undefined)	NOMO-1 viab 120
COc1ccc(CN(C)C[C@@H]2OCCCC[C@@H](C)Oc3ccc(NS(=O)(=O)c4ccc(OC)cc4)cc3C(=O)N([C@H](C)CO)C[C@@H]2C)cc1	none
Cc1coc(C)c1C(=O)CC1(O)C(=O)N(CCCC#N)c2ccccc21 (centres undefined)	none
NC(=NC(=O)c1cnccc1C(F)(F)F)c1ccccn1	none (no result: STK33 inh)
CC(C)NC(=O)N(C)C[C@@H]1Oc2c(NC(=O)Nc3ccc(C(F)(F)F)cc3)cccc2C(=O)N([C@@H](C)CO)C[C@H]1C	none (no result: PD-1 reverse act, STK33 inh)
CNC(=O)c1cccc2cccc(Br)c12	none (no result: STK33 inh)
O=C(CNS(=O)(=O)c1ccccc1)Nc1ccc(Br)cc1F	none
COc1ccc2c(c1)O[C@@H]1COc3cc(OC)c(OC)cc3[C@@H]1C2=O	none (no result: PD-1 reverse act)
CC1(C)CC[C@@]2(C(=O)O[C@@H]3O[C@H](CO)[C@@H](O)[C@H](O)[C@H]3O)C(C1)C1=CCC3[C@@]4(C)CC[C@@H](O[C@@H]5O[C@H](CO)[C@@H](O)[C@H](O)[C@H]5O[C@@H]5O[C@H](CO)[C@@H](O)[C@H](O)[C@H]5O)C(C)(C)C4CC[C@@]3(C)[C@]1(C)C[C@H]2O (some centres undefined)	none
C[C@H](CO)N1C[C@H](C)[C@H](CN(C)Cc2ccccc2)Oc2ccc(NC(=O)Cc3cn(C)c4ccccc34)cc2CC1=O	none (no result: PD-1 reverse act)
C[C@@H]1CCCCO[C@H](CN(C)Cc2ccc(C(=O)Nc3ccccc3N)cc2)[C@@H](C)CN([C@H](C)CO)C(=O)c2cc(NS(=O)(=O)c3cccs3)ccc2O1	NOMO-1 viab 127.2 (no result: STK33 inh)
CCOc1ccc2c(c1)C(C)=CC(C)(C)N2	none (no result: PD-1 reverse act)
CNC(=O)c1ccc2nc(N)sc2c1	none (no result: STK33 inh)
c1ccc(Cc2ccc[n+](Cc3ccccn3)c2)cc1	none (no result: STK33 inh)
O=C(CC1NCCNC1=O)Nc1ccccc1Cl (centres undefined)	none
O=c1c2ccccc2nc(CSc2nnc(-c3ccco3)n2-c2ccccc2)n1-c1ccccc1Cl	none (no result: PD-1 reverse act)
C=C1C(=O)O[C@H]2C1CCC(C)=C1C(=O)C=C(C)[C@@H]12 (some centres undefined)	NOMO-1 viab 114.9
CC(=O)NC1CCCCc2sccc21 (centres undefined)	none (no result: STK33 inh)
O=C(O)C1C2C=CC(O2)C1C(=O)Nc1ccc(S(=O)(=O)N2CCc3ccccc32)cc1 (centres undefined)	none
C[C@@H]1CCCCO[C@H](CN(C)C(=O)Nc2ccc(C(F)(F)F)cc2)[C@@H](C)CN([C@H](C)CO)C(=O)c2cc(NS(=O)(=O)c3cccs3)ccc2O1	none
CC1=CC(C)(C)Nc2ccc(OC(=O)CN3C(=O)c4cccc([N+](=O)[O-])c4C3=O)cc21	NOMO-1 viab 115.3
C[C@@H]1CN([C@H](C)CO)C(=O)c2cccc(NC(=O)c3ccc(-c4nccs4)cc3)c2O[C@H]1CN(C)Cc1ccc(C(=O)Nc2ccccc2N)cc1	NOMO-1 viab 128 (no result: STK33 inh)
Cc1ccc(S(=O)(=O)N(C)C[C@H]2Oc3ccc(NC(=O)Nc4ccc(C(F)(F)F)cc4)cc3C(=O)N([C@H](C)CO)C[C@H]2C)cc1	NOMO-1 viab 92 (no result: STK33 inh)
Cc1ccc(Oc2ncc(C(F)(F)F)cc2Cl)c2c1CCC2	NOMO-1 viab inconclusive (no result: STK33 inh)
Cc1cccc(Cl)c1OC(=O)c1cc(C(C)(C)C)nn1C	none
O=C(NCCCN1CCCC1=O)c1cc(-c2cccnc2)nc2ccc(Br)cc12	none (no result: PD-1 reverse act)
C[C@H]1CN([C@@H](C)CO)C(=O)c2cc(NS(=O)(=O)c3ccc(F)cc3)ccc2O[C@H]1CN(C)Cc1ccc(C(=O)Nc2ccccc2N)cc1	NOMO-1 viab inconclusive (no result: STK33 inh)
CNC(=O)CN(C)S(=O)(=O)c1ccc(OC)c(C)c1	none
CCOC(=O)c1c(NC(=O)CN2C(=O)c3ccccc3S2(=O)=O)sc2c1CCCC2	none
Cc1ccc(S(=O)(=O)N(C)C[C@@H]2Oc3ccc(NC(=O)Nc4ccc(C(F)(F)F)cc4)cc3C(=O)N([C@H](C)CO)C[C@H]2C)cc1	NOMO-1 viab 97 (no result: STK33 inh)
C[C@@H]1CN([C@@H](C)CO)C(=O)c2cc(NC(=O)Cc3cn(C)c4ccccc34)ccc2O[C@H]1CN(C)Cc1ccc(C(F)(F)F)cc1	NOMO-1 viab 91 (no result: STK33 inh)
Cc1ccc(C)c(NC(=O)C(Cc2ccccc2)N2C(=O)c3ccccc3C2=O)c1 (centres undefined)	none (no result: PD-1 reverse act)
CCC(=O)c1cn(CC(=O)Nc2cccc(C(F)(F)F)c2)c2ccccc12	none (no result: PD-1 reverse act)
COC(=O)c1ccccc1NC(=O)CN(c1ccc(F)c(Cl)c1)S(C)(=O)=O	none
COc1ccc(NC(=O)Nc2ccc3c(c2)CC(=O)N([C@@H](C)CO)C[C@H](C)[C@@H](CN(C)Cc2ccc(-c4ccccc4)cc2)O3)cc1	none (no result: PD-1 reverse act)
Cc1ccc(S(=O)(=O)N(C)C[C@@H]2Oc3c(NC(=O)c4ccc(-c5nccs5)cc4)cccc3C(=O)N([C@H](C)CO)C[C@@H]2C)cc1	NOMO-1 viab 82 (no result: STK33 inh)
C[C@@H]1CN([C@@H](C)CO)C(=O)c2cccc(NC(=O)Nc3ccc(C(F)(F)F)cc3)c2O[C@@H]1CN(C)Cc1ccc(-c2ccccc2)cc1	NOMO-1 viab 125 (no result: PD-1 reverse act)
CCOC(=O)CSc1nc(Nc2ccccc2)c2cnc(N3CCOCC3)nc2n1	NOMO-1 viab 111.7
C[C@@H]1CCCCO[C@H](CN(C)Cc2ccncc2)[C@@H](C)CN([C@H](C)CO)C(=O)c2cc(NS(=O)(=O)c3ccc(F)cc3)ccc2O1	none (no result: PD-1 reverse act, STK33 inh)
COc1ccc([C@@]2(O)c3c(ccc(/C=C/C4(C)CCC(C)(C)CO4)c3O)NC(=O)[C@@H]2OC)cc1 (some centres undefined)	none
COc1ccc(-n2ncc(NC(=O)NCc3ccccn3)c2C)cc1	none (no result: STK33 inh)
C[C@@H]1CN([C@H](C)CO)C(=O)Cc2cc(NC(=O)C3CCCCC3)ccc2O[C@H]1CN(C)Cc1ccc(Cl)c(Cl)c1	NOMO-1 viab inconclusive (no result: STK33 inh)
COC(=O)CN(c1cc([N+](=O)[O-])ccc1OC)S(C)(=O)=O	NOMO-1 viab 99.7 (no result: PD-1 reverse act)
COc1ccc(NC(=O)c2cccc(C)c2)c(OC)c1	none (no result: STK33 inh)
COc1ccccc1CCNC(=O)c1cc(-c2ccncc2)nc2c(C)c(Cl)ccc12	none (no result: PD-1 reverse act)
C[C@@H]1C[C@H]2[C@@H]3CCC4=CC(=O)C=C[C@]4(C)[C@@]3(Cl)[C@@H](O)C[C@]2(C)[C@@]1(OC(=O)c1ccco1)C(=O)CCl	NOMO-1 viab 114
COc1ccc(NC(=O)C(C)N(c2ccc(C)cc2)S(C)(=O)=O)c(OC)c1 (centres undefined)	none
CCN(CC)S(=O)(=O)c1ccc(OC)c(NC(=O)c2cc3ccccc3oc2=O)c1	none
COc1ccc(S(=O)(=O)N(C)C[C@H]2Oc3ccc(NC(=O)Nc4ccc(C(F)(F)F)cc4)cc3C(=O)N([C@@H](C)CO)C[C@H]2C)cc1	none
COc1ccc(OC)c(-n2c(CNC3CCN(Cc4ccccc4)CC3)nc3ccccc3c2=O)c1	NOMO-1 viab 90 (no result: PD-1 reverse act)
C[C@@H]1CN([C@@H](C)CO)C(=O)c2cc(NC(=O)CCC(F)(F)F)ccc2O[C@H]1CN(C)Cc1ccc(Cl)c(Cl)c1	none (no result: STK33 inh)
CN(C)CCCn1cc(C2=C(c3c[nH]c4ccccc34)C(=O)NC2=O)c2ccccc21	NOMO-1 viab inconclusive, STK33 inh 114 (no result: PD-1 reverse act)
COc1ccccc1Nc1ncnc2c1cnn2Cc1ccccc1	none
C[C@@H]1CN([C@H](C)CO)C(=O)c2cc(NC(=O)Nc3ccc(C(F)(F)F)cc3)ccc2O[C@H]1CN(C)S(=O)(=O)c1ccc(Cl)cc1	none
Cn1cc(C2=C(c3cn(CCCSC(=N)N)c4ccccc34)C(=O)NC2=O)c2ccccc21	NOMO-1 viab 142, STK33 inh 106
